In PubChem BioAssay (NCATS):
Results filed as inconclusive are left out. Entries that show only a call come without a potency. The source made the active and inactive calls. Calls come from the whole dose curve; as a rule, active = well fitted cell-killing curve with a large enough effect; inconclusive = small, poorly fitted or top-dose-only effect; inactive = flat fitted curve, though single readings scatter.

experiment: qHTS of pediatric cancer cell lines to identify multiple opportunities for drug repurposing: Primary screen for control Hh wild type fibroblast cells (AID 1347106); settings: Hh wild-type fibroblast viability, CellTiter-Glo luminescence, 48 h; series mostly up to 46 µM; note: nearly all actives have a fitted effect of over 55% in size;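 for activity change, negative = cytotoxic: a drop in luminescence marks cytotoxicity and a rise apparent proliferation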
Excerpt: Drug repurposing or repositioning has been offered as a strategy for drug development in oncology programs. This approach has special potential for childhood cancers and other rare or orphan diseases, where the expected return on new drug development has been a disincentive to pharmaceuticals.
In this project we exploit the poly-pharmacology of drugs to discover new indications via phenotypic screening of a panel of 19 well-characterized cell lines derived from solid tumors seen in children and adolescents. The goal is to identify approved drugs with previously unrecognized anticancer properties that has the potential to reveal new mechanisms and biological processes involved in carcinogenesis or drug resistance. We employed a titration-based paradigm (quantitative high-throughput screening or qHTS), where all compounds were tested at multiple concentrations for their effect on cell viability. Concentration-response curves (CRCs) were derived directly from the primary screen, and both potency and efficacy values were used to identify compounds with robust bioactivity profiles. We screened the NIH Chemical Genomics Center (NCGC) Pharmaceutical Collection (NPC) and Mechanism Interrogation Plate (MIPE) small molecule collections of approved and investigational compounds against these cell lines; and measured metabolically active cells after 48 hours of compound treatment as a proxy for cell viability.
Assay Submitter: Nathalia J. Martinez, National Center for Advancing Translational Sciences, National Institutes of Health, Rockville, MD, USA; email: natalia.martinez@nih.gov
[1] Shen, M et al. Quantitative high-throughput phenotypic screening of pediatric cancer cell lines identifies multiple opportunities for drug repurposing. Oncotarget 2017 Dec 19;9(4):4758-4772. PMID 29435139.
The cells were obtained from University of North Carolina (UNC), Pediatric Preclinical Testing Program (PPT), and Coriell Institute (CI).
qHTS cell viability assay:
Cells were assayed in growth media at a density of 500-1,000 cells/well. Five microliters of cells were dispensed into 1,536-well, white, solid-bottom, TC-treated plates (Greiner Bio One) using a multidrop dispenser and incubated at 37 degrees C, 5% CO2, under a humidified atmosphere for 5 hours. Twenty-three nanoliters of compounds and controls (neutral control DMSO or positive control bortezomib at final concentration of 2.3 µM) were subsequently transferred by Kalypsys pintool. For primary screens, the MIPE collection was tested at 11-point dilutions (final concentrations range from 0.78 nM to 46 µM) and the NPC collection at 8-point dilutions (final concentrations range from 0.59 nM to 46 µM). Compounds tested in follow-up screens were assayed at 11-point dilutions. Cells were incubated for 48 hours, followed by addition of 3 µL of CellTiter-Glo (Promega). After a 15 min incubation at room temperature, samples were analyzed for luminescence intensity using a ViewLux High-throughput CCD imager equipped with clear filters.
Potency is the fitted concentration of half-maximal effect.

| SMILES | Potency | activity change, negative = cytotoxic |
| --- | --- | --- |
| O=C(O)c1cc(O)c(O)c(O)c1 | inactive | – |
| COC(=O)C1=C(C)NC(C)=C(C(=O)OCC(C)C)C1c1ccccc1[N+](=O)[O-] (stereo not given) | inactive | – |
| S=c1[nH]c2ccccc2s1 | inactive | – |
| CCCOC(=O)c1ccc(O)cc1 | inactive | – |
| O=C(CS)Nc1ccccc1 | 16.8 µM (active) | – |
| Cc1c(N)c(=O)n(-c2ccccc2)n1C | inactive | – |
| COc1cc2c3cc1Oc1cc(ccc1O)C[C@@H]1c4c(cc(OC)c(O)c4Oc4ccc(cc4)C[C@@H]3N(C)CC2)CC[N+]1(C)C | inactive | – |
| CN(C)[C@@H]1C(=O)C(C(=O)NCN2CCCC2)=C(O)[C@@]2(O)C(=O)C3=C(O)c4c(O)cccc4[C@@](C)(O)C3C[C@@H]12 (stereo not given in full) | inactive | – |
| CCCC(=O)OC[C@@H](OC(=O)CCC)[C@@H](OC(=O)CCC)[C@H](Cn1c2nc(=O)[nH]c(=O)c-2nc2cc(C)c(C)cc21)OC(=O)CCC | inactive | – |
| CN(C)c1ccc(C(=C2C=CC(=[N+](C)C)C=C2)c2ccccc2)cc1 | 23.7 µM (active) | – |
| c1ccc(CCNc2nc(-c3ccccc3)cs2)cc1 | inactive | – |
| O=Cc1ccc(O)c(O)c1O | inactive | – |
| CCCCCCCCCCCCOCCO | inactive | – |
| CCCCCCCCCCCC(=O)[O][Sn]([CH2]CCC)([CH2]CCC)[O]C(=O)CCCCCCCCCCC | inactive | – |
| C#C[C@]1(O)CC[C@H]2[C@@H]3CCc4cc(O)ccc4[C@H]3CC[C@@]21C | inactive | – |
| COc1ccc(-c2cc(=S)ss2)cc1 | inactive | – |
| O=C(O)Cc1cccc(-c2cc(CCCCCCc3ccc(O[C@H]4O[C@H](CO)[C@@H](O)[C@H](O)[C@@H]4O)c(-c4cccc(CC(=O)O)c4)c3)ccc2O[C@H]2O[C@H](CO)[C@@H](O)[C@H](O)[C@@H]2O)c1 | – | 2.02% [at 0.597 µM] (inactive) |
| CCCCCCCCCCCCCCCCCC(=O)O | inactive | – |
| COC(=O)Nc1nc2ccc(C(=O)C3CC3)cc2[nH]1 | inactive | – |
| [O-][n+]1ccccc1SSc1cccc[n+]1[O-] | 11.6 µM (active) | – |

| SMILES | Potency | activity change, negative = cytotoxic |
| --- | --- | --- |
| Oc1c(Br)cc(Br)c2cccnc12 | inactive | – |
| O=C(/C=C/c1ccccc1)NCCO | inactive | – |
| O=C(OCc1ccccc1)c1ccccc1 | inactive | – |
| C=CCCCCCCCCC(=O)O | inactive | – |
| Cc1ccc(C(=O)c2ccc(CC(=O)O)n2C)cc1 | inactive | – |
| CCCCCCCCCCCCCCCC(=O)OC(C)C | inactive | – |
| O=c1cc(-c2ccccc2)oc2ccccc12 | inactive | – |
| CCCCC1C(=O)N(c2ccccc2)N(c2ccc(O)cc2)C1=O (stereo not given) | inactive | – |
| O=C1CN(/N=C/c2ccc([N+](=O)[O-])o2)C(=O)N1 | inactive | – |
| C/C(=N\O)c1ccc(OCC(=O)N2CCCCC2)cc1 | inactive | – |
| CCCCCCCC/C=C/C(=O)O | inactive | – |
| O=C(O)/C=C\C(=O)O | inactive | – |
| N=C(N)N | inactive | – |
| C#CC1(O)CC[C@H]2[C@@H]3CCC4=CCCC[C@@H]4[C@H]3CC[C@@]21C (stereo not given in full) | inactive | – |
| COc1ccnc2c1CCCCC2S(=O)c1nc2ccccc2[nH]1 (stereo not given) | inactive | – |
| CC1(C)S[C@@H]2[C@H](NC(=O)[C@H](N)c3ccccc3)C(=O)N2[C@H]1C(=O)O | inactive | – |
| CC(C)(C)c1nnc(NS(=O)(=O)c2ccc(N)cc2)s1 | inactive | – |
| Cc1c(Nc2ncccc2C(=O)O)cccc1C(F)(F)F | inactive | – |
| Nc1ccc(C(=O)O)c(O)c1 | inactive | – |
| CN(C)c1ccc(N=NS(=O)(=O)O)cc1 | inactive | – |
